Counter-ions that a name gives are not always drawn.

For the experiment, the system named is HepG2-CANX-COX4. Briefly: phenotypically active (imaging signature differs from DMSO and reproducible) at any of 0.3-9 uM (binary (1 = active, 0 = inactive)); higher = active. The conditions noted are these: treatment time: 24 h. The method, boiled down:
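Two criteria together defined phenotypic activity: deviation and reproducibility. Deviation meant ≥3 of 4 wells beyond the 95th percentile of Euclidean distances in solvent control wells, and reproducibility meant a median replicate Pearson correlation above the 95th percentile of non-replicates. Wells had been treated for 24 h at 0.3, 1, 3 or 9 µM in fifteen gene-edited A549, HepG2 and WPMY1 reporter lines before live imaging.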
As for `N[C@@H]1C[C@H]1c1ccccc1` [Tranylcypromine hydrochloride], the phenotypically active was 0 (inactive).

Turning to `C/C=C1\CN2CC[C@]34c5cc(OC)ccc5N5C(=O)C(O)OC[C@@H]([C@H]53)[C@H]1C[C@H]24` (stereo partly specified) [10-Methoxy-o-demethyltsilanine], the phenotypically active is 0 (inactive).

`Fc1ccccc1C1=NCC(=S)N(CC(F)(F)F)c2ccc(Cl)cc21` [quazepam]: the phenotypically active is 0 (inactive).

Consider `COc1c2c(cc3c1OCO3)CC[N+](C)=C2` [Cotarnine chloride], for which the phenotypically active was 0 (inactive).

Regarding `N[C@H]1C[C@@H]1c1ccccc1` [tranylcypromine], the phenotypically active was 0 (inactive).

Regarding `O=c1ccc2ccc3occc3c2o1` [Angelicin], the phenotypically active is 0 (inactive).

Turning to `C[C@]12COC(=O)C[C@@H]1CC[C@@H]1[C@@H]2CC[C@@]2(C)[C@H]1CC[C@]2(C)O` [oxandrolone], the phenotypically active is 0 (inactive).

Take `CC(C)C[C@H](CN)CC(=O)O` [pregabalin]: the phenotypically active was 0 (inactive).

`NC(=S)N/N=C/c1coc2ccccc2c1=O`: the phenotypically active was 0 (inactive).

Take `O[C@H]1[C@H](O)[C@@H](O)CN2CC[C@H](O)[C@H]12` [Castanospermine]: the phenotypically active is 0 (inactive).

As to `Cc1ccc(-c2nc3ccc(C)cn3c2CC(=O)N(C)C)cc1` [zolpidem], the phenotypically active is 0 (inactive).

`CN1C(CC(O)c2ccccc2)CCCC1CC(O)c1ccccc1` (stereo unspecified) [Lobelanidine hydrochloride]: the phenotypically active was 0 (inactive).

For the molecule `CNC(=O)Oc1ccc2c(c1)[C@]1(C)CCN(C)O[C@@H]1N2C` [Geneserine], the phenotypically active was 0 (inactive).

On to `COc1ccc(C(=O)OC2C[C@H]3CC[C@H](C2)N3C)cc1OC` (stereo partly specified) [Convolamine hydrochloride], for which the phenotypically active was 0 (inactive).

Consider `CC(C)[N+](C)(CCC(C(N)=O)(c1ccccc1)c1ccccc1)C(C)C` [isopropamide-iodide], for which the phenotypically active was 0 (inactive).

`CC(C)N(CCC(C(N)=O)(c1ccccc1)c1ccccn1)C(C)C` (stereo unspecified) [disopyramide]: the phenotypically active is 0 (inactive).

Consider `O=C1C[C@@H]2OCC=C3C[N+]4([O-])CC[C@]56c7ccccc7N1[C@H]5[C@H]2[C@H]3C[C@@H]64` (stereo partly specified) [Genostrychnine base], for which the phenotypically active was 0 (inactive).

`C[C@@H]1CN([C@H]2CC[C@](C#N)(c3ccc(F)cc3)CC2)CC[C@]1(C(=O)O)c1ccccc1` [levocabastine]: the phenotypically active was 0 (inactive).

`Cc1ccc(C[N+](C)(C)C)o1` [5-Methylfurmethiodide]: the phenotypically active was 0 (inactive).

Consider `COc1cc2c3cc1Oc1cc(ccc1O)C[C@@H]1c4c(cc(OC)c(O)c4Oc4cccc(c4)C[C@@H]3N(C)CC2)CC[N+]1(C)C` [Tubocurarine chloride pentahydrate (+)], for which the phenotypically active is 0 (inactive).

In the case of `CCCC(C)C1(CC)C(=O)N=C(S)NC1=O` (stereo unspecified) [thiopental], the phenotypically active is 0 (inactive).

With `C=C1[C@H]2C[C@@]3([C@@H]1O)[C@@H](C[C@@H]2O)[C@]12[C@@H]4C[C@H]3[C@H]1N(CC)C[C@]4(C)CC[C@@H]2O` [Napelline], the phenotypically active was 0 (inactive).

On to `CO[C@H](C)[C@](O)(C(=O)OCC1=CCN2CC[C@H](O)[C@@H]12)C(C)C` [Heliotrine], for which the phenotypically active is 0 (inactive).

`C/C=C1\C[C@@H](C)[C@](O)(CO)C(=O)OCC2=CCN3CC[C@@H](OC1=O)[C@@H]23` [Retrorsine]: the phenotypically active is 0 (inactive).

For the molecule `CN(C)NC(=O)CCC(=O)O` [Daminozide], the phenotypically active was 0 (inactive).

On to `CN1[C@@H]2CC(=O)C[C@H]1[C@H](O)C2` [6-Hydroxytropinone], for which the phenotypically active was 0 (inactive).

As to `COc1ccc2c3c1O[C@H]1C(=O)CC[C@H]4[C@@H](C2)N(C)CC[C@]314` [hydrocodone], the phenotypically active was 0 (inactive).

As to `CCN(C(C)=O)c1cccc(-c2ccnc3c(C#N)cnn23)c1` [zaleplon], the phenotypically active was 0 (inactive).

For the molecule `C[N+]1([O-])[C@@H]2C[C@@H](OC(=O)[C@H](CO)c3ccccc3)C[C@H]1[C@@H]1O[C@@H]12` (stereo partly specified) [Genoscopolamine HBr], the phenotypically active is 0 (inactive).

As to `NCC1(CC(=O)O)CCCCC1` [gabapentin], the phenotypically active was 0 (inactive).

In the case of `CN1CCc2cc3c(cc2[C@H]1[C@@H]1OC(=O)c2c1ccc1c2OCO1)OCO3` [bicuculine], the phenotypically active was 0 (inactive).

With `c1cncc(C2CC3CCN2CC3)c1` (stereo unspecified) [RJR 2429 dihydrochloride], the phenotypically active was 0 (inactive).

For `CC1=CC(=O)C2=C(C)C[C@H](O)[C@@H]3[C@H](OC(=O)[C@H]3C)[C@@H]12` [Austricine hydrate], the phenotypically active is 0 (inactive).

`C=C(C)[C@H]1CN[C@H](C(=O)O)[C@H]1CC(=O)O` [Kainic acid]: the phenotypically active was 0 (inactive).

`C[C@H]1CCC2(NC1)O[C@H]1C[C@H]3[C@@H]4CC[C@H]5C[C@@H](O[C@@H]6O[C@H](CO)[C@H](O[C@@H]7O[C@H](CO)[C@@H](O)[C@H](O[C@@H]8OC[C@@H](O)[C@H](O)[C@H]8O)[C@H]7O[C@@H]7O[C@H](CO)[C@@H](O)[C@H](O)[C@H]7O)[C@H](O)[C@H]6O)CC[C@]5(C)[C@H]4CC[C@]3(C)[C@H]1[C@@H]2C` (stereo partly specified) [Tomatine]: the phenotypically active is 0 (inactive).

Regarding `CN1[C@@H]2C[C@@H](OC(=O)[C@H](CO)c3ccccc3)C[C@H]1[C@@H]1O[C@@H]12` [Scopolamine hydrobromide], the phenotypically active is 0 (inactive).

(Values after the supplement of paper PMC7411054.)
